Some compounds were tested as several samples or in several runs, with calls that do not always agree. The source made the active and inactive calls. Rule for the calls: active = hit-call score of the fitted dose curve at least 0.9, where 1 is the maximum; inactive = score below 0.9.

Sequence of Transcriptional activator Myb (Homo sapiens) (P10242 whole entry, looked up): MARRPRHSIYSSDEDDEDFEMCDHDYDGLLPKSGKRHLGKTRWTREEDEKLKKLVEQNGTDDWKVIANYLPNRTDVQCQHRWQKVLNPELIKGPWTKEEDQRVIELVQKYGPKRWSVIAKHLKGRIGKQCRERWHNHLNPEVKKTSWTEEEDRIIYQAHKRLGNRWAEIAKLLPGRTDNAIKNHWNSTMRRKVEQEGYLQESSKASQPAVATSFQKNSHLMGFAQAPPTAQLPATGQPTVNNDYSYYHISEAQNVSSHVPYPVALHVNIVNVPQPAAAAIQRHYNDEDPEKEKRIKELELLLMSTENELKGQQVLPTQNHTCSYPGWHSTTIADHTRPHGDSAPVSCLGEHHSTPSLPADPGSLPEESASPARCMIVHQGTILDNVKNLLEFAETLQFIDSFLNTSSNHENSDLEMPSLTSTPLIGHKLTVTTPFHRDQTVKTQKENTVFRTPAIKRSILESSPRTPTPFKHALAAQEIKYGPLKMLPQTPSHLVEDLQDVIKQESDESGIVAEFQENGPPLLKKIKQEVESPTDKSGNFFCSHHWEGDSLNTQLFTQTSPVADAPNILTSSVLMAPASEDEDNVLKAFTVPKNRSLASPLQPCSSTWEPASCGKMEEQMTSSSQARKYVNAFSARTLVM

This experiment concerns the target Transcriptional activator Myb (Homo sapiens) (UniProt P10242). Put plainly: ATG_Myb_CIS: Attagene CIS-FACTORIAL HepG2 Assay for human Myeloblastosis (Myb) Proto-Oncogene Transcription Factor (AID 2282986). The note with it: HepG2 Attagene CIS-FACTORIAL Myb reporter transcription; actives raise or lower the signal. Here is the method:
ATG_CIS is a cell-based, multiplexed-readout assay that uses HepG2, a human liver cell line, with measurements taken at 24 hours after chemical dosing in a 24-well plate.ATG_Myb_CIS is one of 52 assay component(s) measured or calculated from the ATG_CIS assay. It is designed to make measurements of mRNA induction, a form of inducible reporter, as detected with fluorescence intensity signals by Reverse transcription polymerase chain reaction (RT-PCR) and Capillary electrophoresis technology.Data from the assay component ATG_Myb_CIS was analyzed into 1 assay endpoint. This assay endpoint, ATG_Myb_CIS, was analyzed with bidirectional fitting relative to DMSO as the negative control and baseline of activity. Using a type of inducible reporter, measures of mRNA for gain or loss-of-signal activity can be used to understand the reporter gene at the transcription factor-level as they relate to the gene MYB. Furthermore, this assay endpoint can be referred to as a primary readout, because this assay has produced multiple assay endpoints where this one serves a reporter gene function. To generalize the intended target to other relatable targets, this assay endpoint is annotated to the dna binding intended target family, where the subfamily is MYB proteins.
Human liver HepG2 cells are transiently transfected with multiple reporter transcription units (MRTUs) in 6-well plates using FuGene 6 reagent (Roche; 3 ml FuGene/1 mg DNA). The MRTU constructs are regulated by a cis-regulating element (promoter). […] A major difference between the CIS and TRANS system is that in CIS activities of endogenous TFs are measured, whereas the TRANS assay evaluates changes in activities of exogenous, chimeric NR-Gal4 proteins. […] At the end of 24 hour incubation, total RNA was isolated using TriZol reagent (Invitrogen). The isolated RNA is then reverse-transcribed using oligo(dT) primer and Mo-MLV reverse transcriptase (Invitrogen) with DNAse I (Ambion) treatment for 30 min. The one-tenth of the produced cDNA was amplified by PCR using Taq DNA polymerase (Invitrogen) and two reporter sequence-specific primers. The PCR products were fluorescently labeled by primer extension with 6-arboxyfluorescein (6-FAM) 5'-labeled reporter sequence-specific primer (2 min at 95 C, 20 s at 68 C and 10 min at 72 C) and these products were digested with 5U of HpaI (New England Biolabs) for 2h at 37 C. The fragments were purified using Qiaquick PCR columns (Qiagen), analyzed on an ABI 3130xL genetic analyzer (Applied Biosystems) with peak positions identified by using a set of X-rhodamine (ROX)-labeled MapMarker1000 molecular weight standards (BioVentures). The raw capillary electrophoresis data was processed using Attagraph software (Attagene).
By AC50 is commonly meant the concentration at which the activity in the assay is half-maximal. `CC(C)(c1ccccc1)c1ccc(O)cc1`: the call was inactive and the AC50 is 51.8 µM (active).
Take `CC(C)C(=O)OCC(C)(C)C(OC(=O)C(C)C)C(C)C` (stereo not given): the outcome was inactive.
The same measure, in the same setting: the same measure for `C[C@]12CCC(=O)C=C1CC[C@@H]1[C@@H]2CC[C@]2(C)C(=O)CC[C@@H]12`: “inactive”.
Turning to `COS(=O)(=O)OC`, the compound was called inactive.
Still for that read-out and setting: for `Cc1ccccc1O` the value was “inactive”; for `c1ccc(-c2ccccc2)cc1`, “inactive”.
On to `Clc1ccc(C(Cl)(Cl)Cl)cc1`, for which the outcome was inactive.
Same read-out and setting: the same measure for `CCCCCCOC(=O)c1ccccc1C(=O)OCCCCCC`: “inactive”; for `CCC(C)(c1ccc(O)cc1)c1ccc(O)cc1`: “inactive”.
Still for that read-out and setting: the same measure for `CCCCCCCCCC[N+](C)(C)CCCCCCCCCC`: “inactive”.
On the same count and under the same terms, for `CO/C=C(/C(=O)OC)c1ccccc1COc1cccc(C(F)(F)F)n1` the value was “inactive”; for `O=C(NC(=O)c1c(F)cccc1F)Nc1cc(Cl)c(OC(F)(F)C(F)F)c(Cl)c1`, “inactive”.
For the compound `CCC(=O)O[C@H]1CC[C@H]2[C@@H]3CCC4=CC(=O)CC[C@]4(C)[C@H]3CC[C@]12C`, the result was inactive and the concentration at half-maximal activity (AC50) was 164 µM (active).
Regarding `CCCCCCCCCc1ccc(O)cc1`, the AC50 is 157 µM (active) and the compound was called inactive.
Consider `CN(C)c1nc(=O)n(C2CCCCC2)c(=O)n1C`, for which the outcome was inactive.
Still for that read-out and setting: the same measure for `O=C(NC(=O)c1cc(F)c(F)cc1Cl)Nc1cc(F)ccc1N1CCC(C(=O)O)CC1`: “inactive”.
Still for that read-out and setting: the same measure for `Cc1cc(-c2ccc(N)c(C)c2)ccc1N`: “inactive”.
In the case of `Cc1ccccc1CO[C@@H]1C[C@@]2(C(C)C)CC[C@]1(C)O2`, the call was inactive.
As to `Cc1ccccc1[N+](=O)[O-]`, the outcome was inactive.
The same measure, in the same setting: for `Clc1ccc(Cl)cc1` the value was “inactive”; for `OCC(O)CO`, “inactive”; for `CC#Cc1cc(C)nc(Nc2ccccc2)n1`, “inactive”.
Consider `ClC1=C(Cl)[C@]2(Cl)[C@@H]3[C@@H]4C[C@@H]([C@H]5O[C@@H]45)[C@@H]3[C@@]1(Cl)C2(Cl)Cl`, for which the call was inactive.
Same read-out and setting: for `Nc1ccc(-c2ccc(N)cc2)cc1` the value was “inactive”; for `CCCN(CCC)N=O`, “inactive”.
On the same count and under the same terms, for `Cc1ccc(O)c(C)c1` the value was “inactive”; for `CCC(C)c1cc([N+](=O)[O-])cc([N+](=O)[O-])c1O` (stereo not given), “inactive”.
On to `Sc1ccccc1`, for which the compound was called inactive.
For the compound `CCOCCOC(C)=O`, the result was inactive.
Turning to `CN(C)CCO`, the outcome was inactive.
On to `COc1ccc(O)c(C(C)(C)C)c1`, for which the result was inactive.
Consider `Nn1cnnc1`, for which the result was inactive.
As for `Clc1ccc(C(c2ccccc2Cl)C(Cl)(Cl)Cl)cc1` (stereo not given), the compound was classed as inactive.
As for `Oc1c(Cl)c(Cl)c(Cl)c(Cl)c1Cl`, the outcome was inactive.
Same read-out and setting: the same measure for `ClC(Cl)=C(c1ccc(Cl)cc1)c1ccc(Cl)cc1`: “inactive”; for `Cc1cc2c3c(c1)C(c1ccccc1)=N[C@@H](NC(=O)c1ccncc1)C(=O)N3CC2`: “inactive”.
Still for that read-out and setting: for `C1CC2OC2CC1C1CO1` (stereo not given) the value was “inactive”.
